The source of these data is PubChem BioAssay (NCI).

Assay [1] is described as follows: NCI Yeast Anticancer Drug Screen. Data for the rad50 strain (AID 155).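 Note: 0% = growth of vehicle-only cultures of the same strain.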 Particulars: S. cerevisiae rad50 strain growth inhibition, stronger effect = higher value. The essentials: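 Relative growth inhibition (compound vs vehicle) was measured in yeast with a defined repair-gene alteration.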
A short description of assay [2]: NCI Yeast Anticancer Drug Screen. Data for the mec2-1 strain (AID 157). The note with it: S. cerevisiae mec2-1 strain, stronger effect = higher value. A digest of the protocol:
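Each compound was tested on mec2-1 yeast, a strain altered in DNA damage repair or cell cycle control. Growth inhibition is reported relative to vehicle.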

Assay [3] in a line: NCI Yeast Anticancer Drug Screen. Data for the sgs1 mgt1 strain (AID 161).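 Note: 0% = growth of cultures given vehicle only.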 Particulars: S. cerevisiae sgs1 mgt1 strain, stronger effect = higher value. The essentials: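 Test agents were incubated with a DNA-repair-mutant yeast strain. Growth was then read and compared against vehicle-treated controls.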
Assay [4] in a line: NCI Yeast Anticancer Drug Screen. Data for the cln2 rad14 strain (AID 165).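 Note: 0% = growth equal to vehicle treated cultures.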 Particulars: S. cerevisiae cln2 rad14 strain, stronger effect = higher value. The essentials: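 Test compounds were added to cln2 rad14 yeast cultures; inhibition of growth was then determined by comparison with vehicle treatment.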
The nature of assay [5]: NCI Yeast Anticancer Drug Screen. Data for the bub3 strain (AID 167). The note with it: S. cerevisiae bub3 mutant strain, stronger effect = higher value. A digest of the protocol:
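Screening used yeast with an engineered genetic alteration affecting cell cycle control. Compound-exposed cultures were compared with vehicle cultures, and reduced growth was taken as inhibition.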

Assay [6] can be described thus: NCI Yeast Anticancer Drug Screen. Data for the mlh1 rad18 strain (AID 175). Particulars: S. cerevisiae mlh1 rad18 strain growth inhibition, stronger effect = higher value. The essentials:
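Inhibition values reflect reduced growth of mutant yeast versus vehicle-treated controls following compound exposure; the mutations affect DNA damage repair.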

The mark [7] stands for this setting: at 5.0 µM (retest, dose inferred, filed as 0.5).
The mark [8] stands for this setting: at 50.0 µM (retest, dose inferred, filed as 5.0).

This is part of a sample that, as a whole, favours compounds with a hit. Of some 79,000 tested, about 15% had one in any assay. A number with no mark means an inactive call. Activity calls are given as the source filed them. Cut-off read from the data, not from the text of the source: active = growth inhibition above about 70%; inactive = the rest.

For the compound `COc1cc2c(cc1OC)C(N(C)C)C(c1ccccc1)=C2Cl` (stereo not given), the growth inhibition in assay [1] (setting [7]) is 0%; in assay [1] (setting [8]) it was 96% (active); in assay [1] (at 50.0 µM) it was 91.2% (active); in assay [2] (setting [7]), -28%; in assay [2] (setting [8]), 99% (active); in assay [2] (at 50.0 µM), 93.5% (active). In addition, the growth inhibition was 1% in assay [3] (setting [7]); 96% (active) in assay [3] (setting [8]); 92.2% (active) in assay [3] (at 50.0 µM); 14% in assay [4] (setting [7]); 98% (active) in assay [4] (setting [8]); 91.5% (active) in assay [4] (at 50.0 µM). In addition, the growth inhibition in assay [5] (setting [7]) was 25%; in assay [5] (setting [8]) it was 98% (active); in assay [5] (at 50.0 µM), 90.8% (active); in assay [6] (setting [7]), 7%; in assay [6] (setting [8]), 99% (active); in assay [6] (at 50.0 µM) it was 90.4% (active).
Turning to `O=C(Oc1c(I)ccccc1=O)c1ccc([N+](=O)[O-])cc1`, the growth inhibition in assay [1] (setting [7]) is 39%; in assay [1] (setting [8]) it was 98% (active); in assay [1] (at 50.0 µM), 99.2% (active); in assay [2] (setting [7]), 57%; in assay [2] (setting [8]), 99% (active); in assay [2] (at 50.0 µM) it was 99.3% (active). Also, the growth inhibition in assay [3] (setting [7]) was 73% (active); in assay [3] (setting [8]), 99% (active); in assay [3] (at 50.0 µM), 99.3% (active); in assay [4] (setting [7]), 13%; in assay [4] (setting [8]), 98% (active); in assay [4] (at 50.0 µM), 99.2% (active). The growth inhibition in assay [5] (setting [7]) was 21%; in assay [5] (setting [8]), 98% (active); in assay [5] (at 50.0 µM), 99% (active); in assay [6] (setting [7]) it was 94% (active); in assay [6] (setting [8]), 99% (active); in assay [6] (at 50.0 µM), 99.5% (active).
Consider `COc1ncnc2nc(SC)[nH]c12`, for which the growth inhibition is -1% in assay [1] (setting [7]); -2% in assay [1] (setting [8]); 99.7% (active) in assay [1] (at 50.0 µM); 1% in assay [2] (setting [7]); -2% in assay [2] (setting [8]); 99.8% (active) in assay [2] (at 50.0 µM). In addition, the growth inhibition in assay [3] (setting [7]) is -1%; in assay [3] (setting [8]) it was -4%; in assay [3] (at 50.0 µM), 99.6% (active); in assay [4] (setting [7]), 0%; in assay [4] (setting [8]), -2%; in assay [4] (at 50.0 µM), 99.7% (active). Further, the growth inhibition was -1% in assay [5] (setting [7]); -4% in assay [5] (setting [8]); 99.7% (active) in assay [5] (at 50.0 µM); 0% in assay [6] (setting [7]); -4% in assay [6] (setting [8]); 99.5% (active) in assay [6] (at 50.0 µM).
Regarding `CCn1c(C)cc(=O)n1-c1ccc([N+](=O)[O-])cc1`, the growth inhibition in assay [1] (setting [7]) was -160%; in assay [1] (setting [8]) it was -148%; in assay [1] (at 50.0 µM), 51.1%; in assay [2] (setting [7]), -45%; in assay [2] (setting [8]), -50%; in assay [2] (at 50.0 µM), 17.4%. Moreover, the growth inhibition in assay [3] (setting [7]) was -60%; in assay [3] (setting [8]), -48%; in assay [3] (at 50.0 µM), 25.4%; in assay [4] (setting [7]) it was -64%; in assay [4] (setting [8]) it was -69%; in assay [4] (at 50.0 µM), 24%. Also, the growth inhibition in assay [5] (setting [7]) is -71%; in assay [5] (setting [8]), -78%; in assay [5] (at 50.0 µM), 50.1%; in assay [6] (setting [7]), -146%; in assay [6] (setting [8]), -110%; in assay [6] (at 50.0 µM), 68.9%.
For `COc1cccc2c1C(=O)c1c(O)c3c(c(O)c1C2=O)CC(O)(C(=O)CO)CC3OC1CC(N)C(I)C(C)O1` (stereo not given), the growth inhibition in assay [1] (setting [7]) is 98% (active); in assay [1] (setting [8]) it was 98% (active); in assay [1] (at 50.0 µM), 89.5% (active); in assay [2] (setting [7]) it was 98% (active); in assay [2] (setting [8]), 99% (active); in assay [2] (at 50.0 µM), 88.8% (active). For the same compound, the growth inhibition in assay [3] (setting [7]) is 98% (active); in assay [3] (setting [8]) it was 98% (active); in assay [3] (at 50.0 µM), 85.8% (active); in assay [4] (setting [7]), 95% (active); in assay [4] (setting [8]) it was 98% (active); in assay [4] (at 50.0 µM), 87.4% (active). In addition, the growth inhibition was 98% (active) in assay [5] (setting [7]); 98% (active) in assay [5] (setting [8]); 83.8% (active) in assay [5] (at 50.0 µM); 96% (active) in assay [6] (setting [7]); 97% (active) in assay [6] (setting [8]); 91% (active) in assay [6] (at 50.0 µM).
For the compound `O=C(Nc1ccccc1[N+](=O)[O-])/C(=N/Nc1cccc(Cl)c1)c1c(O)c2ccccc2oc1=O`, the growth inhibition in assay [1] (setting [7]) is 29%; in assay [1] (setting [8]), 29%; in assay [1] (at 50.0 µM), 87.1% (active); in assay [2] (setting [7]), 36%; in assay [2] (setting [8]), 36%; in assay [2] (at 50.0 µM), 79.5% (active). The growth inhibition in assay [3] (setting [7]) was 35%; in assay [3] (setting [8]), 35%; in assay [3] (at 50.0 µM), 89.5% (active); in assay [4] (setting [7]), 11%; in assay [4] (setting [8]) it was 11%; in assay [4] (at 50.0 µM) it was 43.2%. Moreover, the growth inhibition in assay [5] (setting [7]) is 27%; in assay [5] (setting [8]), 27%; in assay [5] (at 50.0 µM), 78.8% (active); in assay [6] (setting [7]), 44%; in assay [6] (setting [8]), 44%; in assay [6] (at 50.0 µM) it was 70% (active).
As to `O=C(O)c1nc2cc(C(F)(F)F)ccc2nc1Nc1ccc(F)cc1`, the growth inhibition in assay [1] (setting [7]) was 32%; in assay [1] (setting [8]), 64%; in assay [1] (at 50.0 µM), 64%; in assay [2] (setting [7]), 23%; in assay [2] (setting [8]), 66%; in assay [2] (at 50.0 µM) it was 68.2%. Moreover, the growth inhibition was 23% in assay [3] (setting [7]); 60% in assay [3] (setting [8]); 74.7% (active) in assay [3] (at 50.0 µM); 20% in assay [4] (setting [7]); 57% in assay [4] (setting [8]); 79.7% (active) in assay [4] (at 50.0 µM). In addition, the growth inhibition is 31% in assay [5] (setting [7]); 60% in assay [5] (setting [8]); 74.7% (active) in assay [5] (at 50.0 µM); 30% in assay [6] (setting [7]); 75% (active) in assay [6] (setting [8]); 42.9% in assay [6] (at 50.0 µM).
On to `CCCCCCCCCCCCCCCC[N+](C)(C)C(C)c1ccc(OC)cc1` (stereo not given), for which the growth inhibition is 98% (active) in assay [1] (setting [7]); 98% (active) in assay [1] (setting [8]); 90.6% (active) in assay [1] (at 50.0 µM); 98% (active) in assay [2] (setting [7]); 98% (active) in assay [2] (setting [8]); 90.2% (active) in assay [2] (at 50.0 µM). The growth inhibition in assay [3] (setting [7]) was 98% (active); in assay [3] (setting [8]) it was 99% (active); in assay [3] (at 50.0 µM), 90% (active); in assay [4] (setting [7]), 98% (active); in assay [4] (setting [8]), 99% (active); in assay [4] (at 50.0 µM) it was 85.8% (active). In addition, the growth inhibition in assay [5] (setting [7]) is 98% (active); in assay [5] (setting [8]) it was 98% (active); in assay [5] (at 50.0 µM) it was 92.3% (active); in assay [6] (setting [7]), 98% (active); in assay [6] (setting [8]), 97% (active); in assay [6] (at 50.0 µM), 91.8% (active).
As to `Cn1cnc([N+](=O)[O-])c1Sc1nnnn1-c1ccccc1`, the growth inhibition was 53% in assay [1] (setting [7]); 86% (active) in assay [1] (setting [8]); 82% (active) in assay [1] (at 50.0 µM); 29% in assay [2] (setting [7]); 70% (active) in assay [2] (setting [8]); 75.8% (active) in assay [2] (at 50.0 µM). Besides, the growth inhibition in assay [3] (setting [7]) is 47%; in assay [3] (setting [8]) it was 71% (active); in assay [3] (at 50.0 µM) it was 68.7%; in assay [4] (setting [7]) it was 32%; in assay [4] (setting [8]), 51%; in assay [4] (at 50.0 µM), 36.1%. For the same compound, the growth inhibition in assay [5] (setting [7]) is 42%; in assay [5] (setting [8]), 75% (active); in assay [5] (at 50.0 µM), 80.8% (active); in assay [6] (setting [7]), 60%; in assay [6] (setting [8]) it was 91% (active); in assay [6] (at 50.0 µM) it was 80.5% (active).
`N#CC(Br)(C#N)Cc1ccccc1`: the growth inhibition was 1% in assay [1] (setting [7]); 100% (active) in assay [1] (setting [8]); 98.8% (active) in assay [1] (at 50.0 µM); 8% in assay [2] (setting [7]); 100% (active) in assay [2] (setting [8]); 99.6% (active) in assay [2] (at 50.0 µM). Besides, the growth inhibition in assay [3] (setting [7]) was -11%; in assay [3] (setting [8]), 90% (active); in assay [3] (at 50.0 µM) it was 99.1% (active); in assay [4] (setting [7]) it was -10%; in assay [4] (setting [8]), 99% (active); in assay [4] (at 50.0 µM), 99.2% (active). Also, the growth inhibition was 9% in assay [5] (setting [7]); 100% (active) in assay [5] (setting [8]); 99.5% (active) in assay [5] (at 50.0 µM); -10% in assay [6] (setting [7]); 100% (active) in assay [6] (setting [8]); 99.3% (active) in assay [6] (at 50.0 µM).
